FMDV antiviral = blocks foot and mouth disease virus; FMDV antiviral cell-based qHTS; 410,000 compounds, 1.2% hits; Potency, µM (top dose mostly 57.9 µM), without a hit: at the highest dose activity change, negative = inhibition, most hits filed as inhibitors; calls by dose curve; tested in HEK293T cells; further: read-out not given here; potency means the concentration at half of the fitted maximal effect; nearly all actives have a fitted effect of over 45% in size
HCV inhibitor = blocks hepatitis C virus; Huh7.5.1 HCVcc-Cre infection, luciferase reporter, 44 h; Potency, µM (titrated, usually from 41.8 µM), for inactives: top-dose activity change, negative = inhibition, hits mostly inhibitors; 340,000 compounds, 3.4% hits; further: potency means the concentration at half of the fitted maximal effect
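Cells (1,000/well) were plated 4 h before compound, then infected with HCVcc-Cre virus (~0.5 moi). After 44 h further culture, infection was read as luciferase luminescence following a 15 min substrate incubation at room temperature.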
FBPA Giardia inh = inhibitors of Giardia lamblia fructose-1,6-bisphosphate aldolase | purified Giardia FBPA | 290,000 compounds, 0.71% hits | AID 2451 | A8B2U2 | Potency, µM (top dose mostly 59.6 µM), inactives show at the top dose activity, negative = inhibition, most hits filed as inhibitors; further: potency means the concentration at half of the fitted maximal effect; nearly all actives have a fitted effect of over 55% in size
Target sequence (A8B2U2 whole entry, looked up): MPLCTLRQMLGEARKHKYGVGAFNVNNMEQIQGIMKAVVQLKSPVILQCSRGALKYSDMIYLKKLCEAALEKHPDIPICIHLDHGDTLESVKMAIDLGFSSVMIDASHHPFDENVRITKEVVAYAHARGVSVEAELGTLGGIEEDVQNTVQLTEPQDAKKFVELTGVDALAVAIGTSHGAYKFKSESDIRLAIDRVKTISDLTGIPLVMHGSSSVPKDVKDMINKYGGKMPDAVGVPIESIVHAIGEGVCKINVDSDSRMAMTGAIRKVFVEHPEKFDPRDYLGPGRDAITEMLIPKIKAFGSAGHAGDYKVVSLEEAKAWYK
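40 nM FBPA preincubated 10 min at RT with compound (up to 57.5 uM final), then substrate plus GAPDH/TPI/NAD/arsenate coupling and diaphorase/resazurin added. Fluorescence read after 20 min at RT, 525/598 nm.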
Vaccinia Venus = inhibitors of vaccinia virus (Venus reporter) | Vaccinia virus Venus reporter expression, fluorescence | Potency, µM (top dose mostly 36.5 µM), without a hit: top-dose activity change, negative = inhibition, hits mostly inhibitors | 330,000 compounds, 0.46% hits; calls by dose curve; tested in A549 cells; further: potency means the concentration at half of the fitted maximal effect; nearly all actives have a fitted effect of over 30% in size
HCMV antiviral = human cytomegalovirus inhibition; HFF cells, HCMV-luciferase reporter, 72 h; active compounds read low; activity change, negative = inhibition, % at 57.5 µM; 410,000 compounds, 4.5% hits; AID 1259415; in the data active means activity change below about -60%; inconclusive means no clear call, values can overlap the other calls; inactive means above about -39%
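Two compound doses tested in HFFs infected with HCMV-luciferase, MOI 1 PFU/cell, 72 h at 37C. Lysate luminescence read with OneGlo; data normalized against buffer-only and 10uM Salinomycin inhibitor controls.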
Vaccinia mCherry = inhibitors of vaccinia virus infection (mCherry reporter signal); Vaccinia virus mCherry reporter infection, fluorescence; AID 720579; Potency, µM (top dose mostly 36.5 µM), without a hit: at the top dose activity change, negative = inhibition, usual class: inhibitors; 310,000 compounds, 0.63% hits; calls by dose curve; tested in A549 cells; further: potency means the concentration at half of the fitted maximal effect; nearly all actives have a fitted effect of over 35% in size
An asterisk follows results filed as active; i = inactive; ? = inconclusive; nt = not tested or not shown; + = active, no number; [ ] = remark or other dose. This is a sample that favours compounds with a hit; in the whole collection about 7.5% have one here. Unless noted, the call rests on the fitted dose curve; in most records, active means well fitted curve in the direction sought with a large enough effect; inconclusive means small, poorly fitted or top-dose-only effect, or another doubt; inactive means no such curve, though single readings can be large; an effect the other way counts as inactive or inconclusive. On the % scale 0 is the no-effect control and ±100 the full control effect.

SMILES	FMDV antiviral	HCV inhibitor	FBPA Giardia inh	Vaccinia Venus	HCMV antiviral	Vaccinia mCherry
CCc1ccc(C(=O)N/N=C/c2ccncc2)s1	56%	13µM*	1%	nt	38	nt
Cc1cc(NC(=O)CCC(=O)N(Cc2ccco2)C2(C(=O)NC3CCCC3)CCCCC2)no1	-9%	?	11%	-1%	-11	-9%
COc1ccc(N2CCN(c3ncnc4c3cnn4-c3ccc(C)cc3C)CC2)cc1	?	10%	-8%	-13%	-36	-15%
CC1N(C)c2cc(NC(=O)c3ccco3)ccc2C1(C)C (stereo not given)	23%	-28%	?	163%	-70*	130%
C/C(=N\NC(=O)c1cc(C)nc2ccccc12)c1ccncc1	-6%	14%	nt	-28%	6	i
Cc1cc(C(=O)CSc2ncn[nH]2)c(C)n1-c1cccc(S(=O)(=O)N2CCOCC2)c1	28µM*	?	-3%	-16%	-29	-2%
CC(C)(C)n1nc2c(c1NC(=O)c1cc([N+](=O)[O-])ccc1Cl)CS(=O)(=O)C2	?	1%	13%	nt	+	nt
COc1ccc(CCn2c(=S)[nH]c(=O)c3[nH]cnc32)cc1OC	nt	nt	nt	-11%	nt	i
Cc1c(NC(=O)c2ccc(Cl)c([N+](=O)[O-])c2)cccc1-n1cnnn1	-27%	11µM*	nt	-18%	11	-5%
Cc1cccc(NC(=O)N2CCC(C(=O)c3ccc(F)cc3)CC2)c1	24%	?	-9%	-16%	-64*	-15%
Cc1nc2ccccc2c(=O)n1CCc1ccccc1	-8%	0%	-2%	nt	63	nt
CC(=O)C1=C(S(=O)(=O)c2ccc(C)cc2)CS(=O)(=O)C1	?	-9%	-17%	-1%	-100*	i
O=C(NCc1ccco1)c1ccc(Cl)c(S(=O)(=O)N2CCc3ccccc32)c1	?	?	-6%	-23%	-82*	?
O=[N+]([O-])c1cccnc1N1CCC(c2cc(-c3cccc(C(F)(F)F)c3)n[nH]2)CC1	-6%	?	-1%	?	-30	-25%
COc1cccc(/C=C/C(=O)OCC(=O)Nc2ccccc2Sc2ccccc2)c1	-6%	10%	-6%	-9%	-65*	-6%
Cn1c(-c2ccccc2)nc2cnc(Nc3cccc(OC(F)(F)F)c3)cc21	nt	nt	nt	nt	-79*	nt
Cc1ccccc1N(C(=O)CS(=O)CC(=O)Nc1ccc(F)cc1)C(C)C(=O)NC(C)(C)C (stereo not given)	9%	17%	-2%	-2%	9	-13%
CC(=O)Nc1ccc(S(=O)(=O)N(C)CC(=O)N/N=C/c2ccncc2)cc1	-1%	-7%	16%	0%	-20	i
Cc1ccc(N2CN=c3s/c(=C\c4cccnc4)c(=O)n3C2)cc1	19%	-12%	-3%	-7%	-69*	-12%
CS(=O)(=O)Nc1cccc(-c2ccc3ncnc(Nc4ccc(F)cc4)c3c2)c1	?	nt	-14%	?	nt	?
COc1ccc(N=c2scc(-c3ccc(OC)cc3)n2CCO)cc1	-2%	6.3µM*	-8%	nt	-74*	nt
CN1C(=O)c2cccc(NCCCN3C(=O)c4ccccc4C3=O)c2C1=O	4%	10%	6%	-13%	27	i
NCC(=O)c1ccc2ccccc2c1	nt	nt	nt	-5%	nt	8%
COc1cc(C(=O)O[C@@H]2CC3CC[C@]2(C)C3(C)C)ccc1O	nt	nt	-6%	nt	nt	nt
CCNc1oc(-c2cccc3ccccc23)nc1C#N	33%	?	14%	-21%	21	-25%
SMILES	FMDV antiviral	HCV inhibitor	FBPA Giardia inh	Vaccinia Venus	HCMV antiviral	Vaccinia mCherry
COC(=O)c1scc(C#N)c1N/N=C(\C#N)S(=O)(=O)c1ccc(Cl)cc1	14µM*	?	17%	-3%[7.34 µM]	-97*	i[7.34 µM]
CN(C)CCCNc1ncnc2oc(-c3ccccc3)c(-c3ccccc3)c12	-23%	3.5µM*	2%	?	?	-19%
CCOc1ccc(NC(=O)Cn2c(=O)nc(-c3ccccc3)c3ccccc32)cc1	0%	nt	nt	-6%	70	-16%
COc1ccc2c(CC(=O)NCCN3C(=O)S/C(=C\c4cccnc4)C3=O)coc2c1	0%	-9%	-15%	-11%	17	i
Cc1ccc(NC(=O)CCOc2ccccc2)cc1	56%	-7%	10%	3%	20	-4%
CCOc1ccc(N(CC(=O)Nc2cccc(N(C)S(C)(=O)=O)c2)S(=O)(=O)c2ccccc2)cc1	16%	?	-5%	?	-64*	?
Cc1ccc(CNC(=O)Cc2ccc(-c3ccccc3)cc2)cc1	8%	14%	4%	?	-6	?
CC(C)N1CCC1(C)C(=O)Nc1nccc2cccnc12 (stereo not given)	-10%	nt	nt	-13%	-25	i
CNC(=S)NN=C(C)c1ccc(OC)cc1O	48%	?	nt	?	2	5µM*
COc1cc(C(=O)OCc2cc3ccccc3[nH]c2=O)cc(OC)c1OC	28%	-3%	3%	-10%	-86*	nt
Cc1n[nH]c(=S)n(/N=C/c2cccc([N+](=O)[O-])c2)c1=O	-8%	0%	?	-7%[7.34 µM]	39	i[7.34 µM]
Cc1cnc(NC(=O)c2ccc(F)c(S(=O)(=O)N3CCOCC3)c2)s1	-10%	?	nt	-18%	-105*	-18%
CCCCOCCCNc1ncnc2c1[nH]c1ccccc12	11µM*	8.9µM*	-4%	nt	?	nt
COC(=O)c1cnc(Oc2ccc(NC(=O)NC(=O)c3c(OC)cccc3OC)cc2)cc1C(F)(F)F	-27%	-24%	7%	?	-98*	?
COc1ccc(NC(=O)[C@H](C)NC(=O)[C@@H]2Cc3ccccc3CN2C(=O)OC(C)(C)C)cc1	-7%	-14%	-7%	nt	+	nt
COc1ccc2c(c1)c(CC(=O)Nc1c(C)cccc1C)c(C)n2C(=O)c1ccc(Cl)cc1	?	nt	nt	?	-17	?
Cc1ccc(CSc2ncnc3ccccc23)cc1	1%	-16%	0%	-16%	-31	-17%
CCCNc1nc(N2CCCC2)nc(N2CCCC2)n1	?	11µM*	5%	-16%	81	?
CC1=C(C(=O)Nc2ccc([N+](=O)[O-])cc2)C(c2cccc(C(F)(F)F)c2)NC(=S)N1c1ccccc1 (stereo not given)	-16%	?	-9%	nt	-98*	nt
COc1ccc(NC(=S)NCCc2ccc(F)cc2)c(OC)c1	7%	-14%	-1%	8%	1	i
O=C(CSc1nnnn1C1CCCCC1)Nc1ccccc1F	-1%	-7%	1%	nt	18	nt
C=CC(COCc1ccccc1)N(C(=O)OC(C)(C)C)S(=O)(=O)c1ccccc1Br (stereo not given)	?	-25%	-9%	-14%	-21	?
O=C(Cc1ccc2c(c1)OCCO2)Nc1cc(Cl)ccc1N1CCOCC1	-5%	?	nt	-7%	-22	-10%

Compound activity: PubChem, National Center for Advancing Translational Sciences (NCATS)
